Screening data from PubChem BioAssay.
TcdB GH inh: inhibitors of Clostridioides difficile toxin B glycohydrolase; P18177; TcdB glycohydrolase enzymatic assay, plate reader; inhibition, % at 9.99 µM; 0.24% of 350,000 active; AID 652162; in the data active = inhibition above about 10%
BoNT-A LC inh2: blocks Botulinum neurotoxin A light chain protease; 0.17% of 360,000 active; inhibition, % at 10 µM; AID 588499; multiplex microsphere protease substrate cleavage, flow cytometry; also: plate controls were buffer without enzyme for full effect and enzyme alone for no effect
BoNT-F LC inh: inhibitors of Botulinum neurotoxin F light chain protease; Multiplex microsphere protease cleavage assay, flow cytometry; inhibition, % at 10 µM; 0.22% of 360,000 active; AID 588497; in the data active = inhibition above about 35%, passing the limit was not always enough; inconclusive = no clear call, values can overlap the other calls; also: plate controls were buffer without enzyme for full effect and enzyme alone for no effect
Anthrax LF prot: anthrax lethal factor protease inhibition; P15917; multiplex microsphere protease cleavage assay, LF; inhibition, % at 10 µM; 0.12% of 360,000 active; AID 588501; also: plate controls were buffer without enzyme for full effect and enzyme alone for no effect
Target sequence (P15917 whole entry, looked up): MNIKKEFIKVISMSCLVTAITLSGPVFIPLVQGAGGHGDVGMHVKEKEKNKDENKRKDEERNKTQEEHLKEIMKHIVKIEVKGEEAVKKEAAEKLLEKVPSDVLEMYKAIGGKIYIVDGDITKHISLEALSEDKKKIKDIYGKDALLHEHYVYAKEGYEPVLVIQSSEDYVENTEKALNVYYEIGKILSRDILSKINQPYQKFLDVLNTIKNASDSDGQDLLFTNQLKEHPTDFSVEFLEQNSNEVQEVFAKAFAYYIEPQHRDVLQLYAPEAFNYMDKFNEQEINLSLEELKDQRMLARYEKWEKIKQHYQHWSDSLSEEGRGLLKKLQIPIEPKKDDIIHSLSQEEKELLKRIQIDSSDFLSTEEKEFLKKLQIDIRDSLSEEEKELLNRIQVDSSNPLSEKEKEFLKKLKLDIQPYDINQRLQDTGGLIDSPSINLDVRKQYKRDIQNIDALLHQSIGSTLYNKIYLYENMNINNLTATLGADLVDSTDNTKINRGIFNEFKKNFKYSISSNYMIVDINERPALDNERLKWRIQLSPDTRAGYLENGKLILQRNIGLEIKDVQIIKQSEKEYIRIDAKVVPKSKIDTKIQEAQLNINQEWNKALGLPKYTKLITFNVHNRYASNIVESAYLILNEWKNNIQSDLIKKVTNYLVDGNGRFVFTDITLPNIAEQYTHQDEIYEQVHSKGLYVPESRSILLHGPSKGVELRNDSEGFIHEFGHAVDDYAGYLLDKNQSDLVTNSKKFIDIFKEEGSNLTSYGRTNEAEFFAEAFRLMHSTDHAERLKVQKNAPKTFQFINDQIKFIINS
Autofluor counter: flagged as autofluorescent in microsphere protease counterscreen; compound autofluorescence counterscreen, microsphere flow cytometry; hits give high values; fluorescence intensity (test concentration not listed); 3.1% of 360,000 active; AID 624483; in the data active = fluorescence intensity above about 16000; inconclusive = no clear call, values can overlap the other calls
An asterisk follows results filed as active; u = inconclusive; x = no result shown. The entries come from a sample that favours hits as a whole. Rule as the data show it, unless noted: active = inhibition above about 30%; inconclusive = no clear call, values can overlap the other calls; inactive = below that.

SMILES	TcdB GH inh	BoNT-A LC inh2	BoNT-F LC inh	Anthrax LF prot	Autofluor counter
Cc1cc(=O)[nH]c2c(C)c(N)ccc12	x	0.9	-1.9	0.2	23024*
CS(=O)(=O)NCCOc1ccc(S(=O)(=O)NCCOc2ccccc2)cc1	-0.4	-2.4	-5.9	-7.0	4743
Cc1nnc(SCc2ccccc2F)n1NCc1cccs1	x	3.5	1.3	2.1	22098*
CN1C(=O)c2cc(NC(=O)Nc3ccccc3Cl)ccc2OC[C@H]2O[C@@H](CC(=O)NCCCN3CCOCC3)CC[C@H]21	10.5*	x	x	x	x
COc1ccccc1CNC(=O)c1ccccc1NS(C)(=O)=O	x	0.1	0.4	0.2	20558*
C[C@@H]1CN([C@@H](C)CO)C(=O)c2cccc(NC(=O)c3ccncc3)c2O[C@@H]1CN(C)S(=O)(=O)c1ccccc1	0.2	x	x	x	x
C[C@H]1CN([C@@H](C)CO)C(=O)c2cc(C#CC3CCCC3)cnc2O[C@H]1CN(C)Cc1ccncc1	0.2	x	x	x	x
CN(C)CCNC(=O)Nc1ccc(Cl)c(Cl)c1	x	-2.2	-1.4	-0.7	24214*
C[C@H]1CN([C@@H](C)CO)C(=O)CCCn2nncc2CO[C@H]1CN(C)Cc1ccc2cccnc2c1	1.1	x	x	x	x
COc1ccc(N(C)C(=O)Cc2c(C(=O)O)[nH]c3ccccc23)cc1	-0.5	-1.5	-1.4	7.5	3516
N#C/C(=C/c1ccc(C(=O)O)cc1)C(=O)NCc1ccccc1	-0.4	u	-8.6	-1.8	17589*
O=C(NC(Cc1ccccc1)C(=O)O)c1ccc(S(=O)(=O)N2CCCCC2)cc1 (stereo unspecified)	-2.0	1.3	3.9	-8.6	22876*
C=CCn1c(SCc2nc3ccccc3[nH]2)nnc1-c1ccc(OC)cc1	x	-1.8	-0.9	-0.8	20347*
CC1(C(=O)NC2CCCCCC2)CCC(=O)N1Cc1ccc2c(c1)OCO2 (stereo unspecified)	x	0.2	-3.8	-5.9	16292*
COc1ccccc1C#Cc1ccc2c(c1)O[C@H](CN(C)Cc1ccccc1)[C@@H](C)CN([C@H](C)CO)S2(=O)=O	-1.1	x	x	x	x
COc1ccc(CCNS(=O)(=O)c2ccc(OC)cc2)cc1	x	-0.6	1.1	-7.8	9563
CCCN1C[C@H](C)[C@@H](OC)CN(C)C(=O)c2ccc(NC(=O)c3cnccn3)cc2OC[C@@H]1C	-1.4	x	x	x	x
CC(C)C1Cc2c(C#N)c(N)sc(=S)c2CO1 (stereo unspecified)	x	72.2*	0.0	47.1*	4054
COc1ccccc1NC(=O)c1csc2c1CCCC2	x	u	1.0	-3.5	19509*
Cn1c(SCc2c(Cl)cccc2Cl)nnc1-c1cccs1	x	u	5.1	-2.3	18672*
O=c1[nH]c2cc3c(cc2cc1C(c1nnnn1Cc1ccccc1)N1CCCCCC1)OCCO3 (stereo unspecified)	x	9.3	12.0	4.6	17658*
Cc1sc(NC(=O)c2ccco2)c(CN2CCN(c3ccc(F)cc3)CC2)c1C	1.5	3.2	0.0	11.7	8160
COC(=O)CSc1cc(C)nc(NC(C)=O)n1	x	-0.4	0.7	-10.1	6056
COCCNc1cc(C)nc2c(-c3ccccc3OC)c(C)nn12	0.9	-1.0	-7.2	-10.8	4463
C[C@H](CO)N1C[C@H](C)[C@H](CN(C)S(=O)(=O)c2ccc(Cl)cc2)Oc2ccc(NC(=O)C3CC3)cc2C1=O	0.0	x	x	x	x
SMILES	TcdB GH inh	BoNT-A LC inh2	BoNT-F LC inh	Anthrax LF prot	Autofluor counter
CN1C(=O)NC(NC(=O)c2cccs2)(C(F)(F)F)C1=O (stereo unspecified)	x	0.8	2.8	6.3	9064
C[C@H](CO)N1C[C@H](C)[C@@H](CN(C)Cc2ccc(C(=O)O)cc2)OCCCC[C@H](C)Oc2ccc(NC(=O)Nc3ccccc3)cc2C1=O	-20.7	x	x	x	x
C(=N\Nc1nc2ccccc2[nH]1)/c1ccccc1	2.2	-0.3	-10.7	-3.0	3861
O=C(Nc1ccc2c(c1)OCO2)c1c(F)c(F)c(F)c(F)c1F	x	9.7	14.8	-0.1	18127*
C[C@H]1CN([C@@H](C)CO)C(=O)c2cc(C3=CCCC3)cnc2O[C@H]1CN(C)Cc1ccccn1	0.1	x	x	x	x
CCCOc1ccc(OCCNC2CCCC2)cc1	x	0.5	0.0	-0.5	20118*
COc1ccc(NS(=O)(=O)c2ccc(C(=O)N3CCN(c4ccc(F)cc4)CC3)cc2)cc1	1.8	-0.4	2.0	-11.5	3810
Cc1ccc2c(Cl)c(C(=O)NCc3cccnc3)sc2c1	x	u	0.2	1.8	20230*
COc1ccc(CCC(=O)Nc2ccc(Br)cn2)cc1	x	u	-3.6	-0.7	24589*
COc1ccc(-c2csc(N(Cc3ccccc3)C(=O)COc3ccc(Cl)cc3)n2)cc1	x	-1.2	-5.0	-3.8	10521
COc1ccc(-c2nnc(NC(=O)c3cc(C)on3)s2)cc1	x	u	-2.6	-2.5	17016*
O=C(N[C@@H]1CC[C@H](CCNC(=O)c2ccccc2F)O[C@@H]1CO)c1ccc2c(c1)OCO2	0.8	x	x	x	x
O=C1N(Cc2ccc(F)cc2Cl)c2ccccc2C12OCCCO2	x	1.9	-1.4	-0.1	19128*
CCCN(C)C[C@@H]1Oc2ncc(-c3cccnc3)cc2C(=O)N([C@@H](C)CO)C[C@@H]1C	1.0	x	x	x	x
COC(=O)CSc1nnc(Cc2cc(=O)[nH]c(=O)[nH]2)n1-c1cccc(OC)c1	x	-0.2	4.4	-1.5	3913
CCOC(=O)c1ncn2c1C(=O)OC2(C)C	1.0	u	1.6	0.9	19113*
CC(=O)Nc1cccc(NC(=O)c2ccc(Br)cc2)c1	10.3*	-0.7	-7.2	-3.9	4321
CCOc1cc(-c2nc3ccccn3c2NCC2CCCO2)ccc1O (stereo unspecified)	x	-8.8	-8.6	2.7	22229*
c1ccc(COCCN2CCN(CCOCc3ccccc3)CC2)cc1	1.2	-1.7	-0.6	-5.0	16853*
COC(=O)c1sccc1NC(=O)c1c(C)noc1C	x	-0.2	-0.4	-0.6	23485*
CCCC(=O)Nc1ccc2c(c1)C(=O)N(C)C[C@@H](OC)[C@@H](C)CN(C(=O)c1ccncc1)[C@H](C)CO2	-0.2	x	x	x	x
CCCN1[C@@H]2c3ccc(-c4ccccc4F)c(=O)n3C[C@@H]2[C@@H](CO)[C@@H]1C(=O)N1CCN(C)CC1	0.4	x	x	x	x
C=CCn1c(N)c(C(=O)N2CCOCC2)sc1=S	x	u	5.4	-1.6	19777*
Cc1oc(C2CC2)cc1C(=O)O	x	0.8	-0.6	-1.7	19572*
O=C(NCc1cccnc1)C(=O)Nc1nc2ccccc2s1	0.1	-1.1	-1.1	-0.3	2461
SMILES	TcdB GH inh	BoNT-A LC inh2	BoNT-F LC inh	Anthrax LF prot	Autofluor counter
Cn1c(-c2ccc(C=O)s2)nc2c3ccccc3c3ccccc3c21	x	79.3*	39.7*	48.2*	2883
N#Cc1c(N)nc2c(c1-c1ccccc1)CCCC2	0.6	u	2.6	-8.9	21448*
CSc1cnn(-c2ccccc2)c(=O)c1SC	x	-0.9	-1.4	-8.7	16177*
CC(=O)c1c(C(C)=O)c(C)n(-c2nc(-c3ccc(Br)cc3)c(C)s2)c1C	x	-2.9	-8.2	-9.5	17033*
Cc1ccccc1-n1c(=O)/c(=C\c2ccco2)s/c1=C(/C#N)C(=O)Nc1ccccc1	x	7.5	7.6	4.2	20678*
CN(c1ccccc1)S(=O)(=O)c1cccc(C(=O)NCCc2ccc(O)c(O)c2)c1	15.2*	-0.5	-1.9	-3.4	4240
COCC(=O)N(C)C[C@H]1Oc2cc(C#CC(C)(C)O)ccc2S(=O)(=O)N([C@H](C)CO)C[C@H]1C	0.7	x	x	x	x
